Pf Dd2 inh: blocks in vitro growth of P. falciparum Dd2. hit rate 4.3% among 120,000. P. falciparum Dd2 growth, SYBR Green, 72 h. Potency, µM (doses to about 28.9 µM), most hits filed as inhibitors; active means well fitted inhibition curve with a large enough effect; further: nearly all actives have a fitted effect of over 65% in size
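Infected erythrocytes (Dd2, 0.3% parasitemia, 2.5% hematocrit final) are added to compound in RPMI-1640/Albumax II medium, grown 72 h at 37C in low oxygen, then lysed with saponin/Triton-X containing SYBR Green and read by fluorescence.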
Numbers stand for hits; [ ] = dose if it differs, or a comment. The full list was thinned out, with hits kept by preference.

What do the screens show for `Cc1cccc(C(=O)N2C[C@@H]3CCCN4CCC[C@@H]([C@H]34)[C@H]2CCCC(=O)NCC2CC2)c1`?
Pf Dd2 inh: inactive

Results for COc1cccc(CN2CC(Oc3ccccc3C(=O)NCc3ccccc3)C2)c1 ?
Pf Dd2 inh: 3.5µM

What do the screens show for `Cc1cc2ncc(C(=O)N3CCC(Cc4ccccc4)CC3)cn2n1`?
Pf Dd2 inh: inactive

Results for CCCCS(=O)(=O)N1CCn2nc(C(O)c3nccn3C)cc2C1 (configuration not stated) ?
Pf Dd2 inh: inactive

What do the screens show for `COCCN1C(=O)[C@@H]2C[C@@H](CN2C(=O)c2ccccc2)Oc2ccccc21`?
Pf Dd2 inh: inactive

How did COCCNS(=O)(=O)c1cc(C(=O)O)cc(-c2c(OC)cccc2OC)c1 do in these assays?
Pf Dd2 inh: inactive

What do the screens show for `CCCc1nnc(C[C@@H]2C[C@@H](C(C)C)[C@H](CN3CCN(C(C)=O)CC3)C=C2C)o1`?
Pf Dd2 inh: 11µM

How did Cc1c(Cl)cccc1NC(=O)Cn1cccc1-c1nc(-c2ccc(F)cc2)no1 do in these assays?
Pf Dd2 inh: inactive

What do the screens show for `O=C(N[C@@H]1CCOC[C@H]1O)c1cnn2cc(CCO)cnc12`?
Pf Dd2 inh: inactive

What do the screens show for `CCN1CCC2(CCC1=O)CN(Cc1cc(C#N)n(CC)c1)CCN2C` (configuration not stated)?
Pf Dd2 inh: inactive

How did COc1ccc(CN2CCC3(CC2)Cc2ccccc2CNC3=O)cc1F do in these assays?
Pf Dd2 inh: inactive

How did CCOc1ccccc1C1NC(=O)N(CC(=O)Nc2ccc(C)cc2)C2=C1C(=O)OC2 (configuration not stated) do in these assays?
Pf Dd2 inh: inactive

What do the screens show for `CCc1nc(-c2c3n(c(=O)n(CC(=O)Nc4c(C)cccc4C)c2=O)CCCCC3)no1`?
Pf Dd2 inh: inactive

How did CN1CC[C@H]2CN(S(=O)(=O)c3ccc(NC(N)=O)cc3)C[C@H]21 do in these assays?
Pf Dd2 inh: inactive

How did Cc1ccc(CNC(=O)c2ccc3c(c2)c(C)c(C)n3Cc2ccccc2)o1 do in these assays?
Pf Dd2 inh: inactive

What do the screens show for `Cc1cc(Nc2cccc(F)c2)n2nc(-c3ccco3)nc2n1`?
Pf Dd2 inh: inactive

Results for COC(=O)c1c(-c2ccc(Cl)cc2)noc1N1CCN(c2cccc(C(F)(F)F)c2)CC1 ?
Pf Dd2 inh: 7.08µM

What do the screens show for `O=C(NC1CCCCC1)c1cc(Nc2ccccc2)nc2ccccc12`?
Pf Dd2 inh: inactive

Results for COc1ccc(-c2noc(CC3CCN(C(=O)Cc4ccsc4)CC3)n2)cc1 ?
Pf Dd2 inh: inactive

What do the screens show for `NCc1cccc(-c2cc(F)cc(F)c2)c1`?
Pf Dd2 inh: 10µM

What do the screens show for `CCS(=O)(=O)Nc1ccc(C2(C(=O)NCc3ccc4c(c3)OCO4)CCCCC2)cc1`?
Pf Dd2 inh: 11µM

Results for CCOC(=O)CCNC(=O)N1CCCOCCNC(=O)[C@@H]2CCC[C@@H]21 ?
Pf Dd2 inh: inactive

How did CCCn1c(C)cnc1CC1CCN(C(=O)c2c(C)noc2C)CC1 do in these assays?
Pf Dd2 inh: inactive

Results for Cc1ccc(C(=O)NC2CCN(c3cc(-c4ccc(F)cc4)[nH]n3)C2)cc1 (configuration not stated) ?
Pf Dd2 inh: inactive

What do the screens show for `CCCn1ncc(CN2CCC(Cc3cccc(C(F)(F)F)c3)(C(=O)OCC)CC2)c1C`?
Pf Dd2 inh: 13µM

Results for CC(C)(CC(=O)O)CC(=O)N[C@H]1CO[C@H]2[C@@H]1OC[C@@H]2n1nnnc1Oc1ccc(-n2cncn2)cc1 ?
Pf Dd2 inh: inactive

How did CNC(=O)C1CN(c2cccc(Cl)c2)C(=O)N1 (configuration not stated) do in these assays?
Pf Dd2 inh: inactive

How did CC(C)[C@]1(O)CN(S(=O)(=O)c2ccc3c(c2)CCC(=O)N3)C[C@H]1C do in these assays?
Pf Dd2 inh: inactive

How did O=C(CSCc1ccc(F)cc1)N1CCc2c([nH]c3ccccc23)C1c1ccc(Cl)cc1 (configuration not stated) do in these assays?
Pf Dd2 inh: inactive

What do the screens show for `CCCOc1cc(C)c2c(c1C)C[C@H]([C@H](C)C(=O)NCCOC)CC2`?
Pf Dd2 inh: inactive

What do the screens show for `CNC(=O)N1CCC(C2CCN(C(=O)c3cnn(C)c3)C2)CC1` (configuration not stated)?
Pf Dd2 inh: inactive

Results for CCc1nc2c(c(-c3ccc(Cl)cc3)n1)CN(Cc1ccc(C)cc1)CC2 ?
Pf Dd2 inh: inactive

How did COCCN1CCN(C[C@@H]2C=C(C)[C@H](Cc3nnc(C)o3)C[C@H]2C(C)C)CC1 do in these assays?
Pf Dd2 inh: inactive

What do the screens show for `COc1cc2c(cc1OC)CN(C(=O)C[C@@H]1CCNC[C@@H]1Cc1cc(CN3CCCCC3)on1)CC2`?
Pf Dd2 inh: inactive

Results for Cc1cc2cc(-c3c(C)noc3C)nc(N3CCN(C)C(=O)C3)c2o1 ?
Pf Dd2 inh: inactive

What do the screens show for `Cc1ccsc1-c1nc(CN(C)Cc2noc(C(C)C)n2)c(C)o1`?
Pf Dd2 inh: inactive

Results for Nc1c(C(=O)NCc2ccc(Cl)cc2Cl)nnn1Cc1ccc(Br)cc1 ?
Pf Dd2 inh: inactive

Results for COC1C(=O)N(CC2CC2)C12CCN(S(=O)(=O)C(C)C)CC2 (configuration not stated) ?
Pf Dd2 inh: inactive

What do the screens show for `CC1=NOC2(CCCN(C(=O)Cc3ccccc3)C2)C1` (configuration not stated)?
Pf Dd2 inh: inactive

What do the screens show for `COc1ccc(C2Cn3cnc(C(=O)N4CCC(C(=O)Nc5ccccc5F)CC4)c3CO2)cc1` (configuration not stated)?
Pf Dd2 inh: 11µM

What do the screens show for `CCn1ccc(C(=O)N2CCCC(c3nc(-c4ccccc4)no3)CCNC(=O)CC2)n1` (configuration not stated)?
Pf Dd2 inh: inactive

Results for CNC(=O)[C@@H]1C[C@H](n2cc(CNC(=O)Nc3cccc(Cl)c3)nn2)CN1 ?
Pf Dd2 inh: inactive

Results for CCc1noc(Cn2nc(-c3ccccc3)c3ccccc3c2=O)n1 ?
Pf Dd2 inh: inactive

What do the screens show for `CCCCNC(=O)Cc1csc2nc(C)c(-c3cc(C)n(-c4cccc(Cl)c4)n3)c(=O)n12`?
Pf Dd2 inh: 7.94µM

Results for Cc1ccc(C)c(NC(=O)Cn2c(=O)n(Cc3ccc4c(c3)OCO4)c(=O)c3ccc(C(=O)NC4CCCCC4)cc32)c1 ?
Pf Dd2 inh: inactive

Results for CCNC(=O)c1c(C)oc2c1CN(Cc1sccc1C)CC2 ?
Pf Dd2 inh: 11.2µM

What do the screens show for `Cc1ccccc1CCC1CCCNC1` (configuration not stated)?
Pf Dd2 inh: 11.2µM

How did CC1(c2ccccc2)N(Cc2ccccc2F)C(=O)OC12CCN(C(=O)Cc1ccc(O)cc1)CC2 (configuration not stated) do in these assays?
Pf Dd2 inh: inactive

How did Cc1cccc(CN2CCN(Cc3nc(-c4cccs4)oc3C)CC2CCO)n1 (configuration not stated) do in these assays?
Pf Dd2 inh: 11µM

How did COCc1nc2nc(-c3ccccc3)c(-c3ccc(OC)cc3)cc2n1C do in these assays?
Pf Dd2 inh: inactive

Results for COCCCNC(=O)CSC1=Nc2ccccc2C2=NC(CCC(=O)NCc3ccccc3OC)C(=O)N12 (configuration not stated) ?
Pf Dd2 inh: inactive

Source: PubChem
